Measurements as given in the supplement of paper PMC10849652.
The full data set covers some 8,800 targets. This sample favours those with a hit. About 0.5% of all pairs of compound and target were hits. Unmarked numbers belong to inactive results.

Legend:
Test in all cases: log2 fold change, soluble protein after heating vs DMSO (PISA); higher = thermal stabilisation; K562 lysate, 10 uM; active = over 0.2 and 3.5 SD of the protein, either way, in both replicates (recomputed)
lapatinib = compound: CS(=O)(=O)CCNCc1ccc(-c2ccc3ncnc(Nc4ccc(OCc5cccc(F)c5)c(Cl)c4)c3c2)o1 [lapatinib]
Summary of the method: (§1)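 Thermal stability, expressed as log-two fold change relative to solvent controls, is given from duplicates. Crude K562 extract in PBS pH 7.4 with 1 mM MgCl2, at 1 mg/mL protein, was treated with 10 μM compound for 30 min and heated in aliquots for 3 min across 48°C-58°C. After pooling, adjustment to 0.5% NP-40 at 4°C and centrifugation at 21,000xg for 90 min, supernatant protein was measured by TMTpro 16plex LC-MS/MS with channel sums equalised.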

pictilisib = compound: CS(=O)(=O)N1CCN(Cc2cc3nc(-c4cccc5[nH]ncc45)nc(N4CCOCC4)c3s2)CC1 [pictilisib]
Summary of the method: as §1

crizotinib = compound: C[C@@H](Oc1cc(-c2cnn(C3CCNCC3)c2)cnc1N)c1c(Cl)ccc(F)c1Cl [crizotinib]
Summary of the method: as §1

[1] = compound: C[C@H](C1=CC=C(C=C1)C(=O)NC2=C3C=CNC3=NC=C2)N
Summary of the method: as §1

duvelisib = compound: C[C@H](Nc1ncnc2nc[nH]c12)c1cc2cccc(Cl)c2c(=O)n1-c1ccccc1 [duvelisib]
Summary of the method: as §1

gandotinib = compound: Cc1cc(Nc2cc(CN3CCOCC3)c3nc(C)c(Cc4ccc(Cl)cc4F)n3n2)n[nH]1 [gandotinib]
Summary of the method: as §1

tozasertib = compound: Cc1cc(Nc2cc(N3CCN(C)CC3)nc(Sc3ccc(NC(=O)C4CC4)cc3)n2)n[nH]1 [tozasertib]
Summary of the method: as §1

doramapimod = compound: Cc1ccc(-n2nc(C(C)(C)C)cc2NC(=O)Nc2ccc(OCCN3CCOCC3)c3ccccc23)cc1 [doramapimod]
Summary of the method: as §1

bafetinib = compound: Cc1ccc(NC(=O)c2ccc(CN3CC[C@H](N(C)C)C3)c(C(F)(F)F)c2)cc1Nc1nccc(-c2cncnc2)n1 [bafetinib]
Summary of the method: as §1

[2] = compound: Cc1cccc(CC(=O)N2CCc3c2ccc(-c2cn(C)c4ncnc(N)c24)c3F)n1
Summary of the method: as §1

nilotinib = compound: Cc1cn(-c2cc(NC(=O)c3ccc(C)c(Nc4nccc(-c5cccnc5)n4)c3)cc(C(F)(F)F)c2)cn1 [nilotinib]
Summary of the method: as §1

[3] = compound: Cc1nc(Nc2n[nH]c3c2CN(C(=O)N[C@H](CN(C)C)c2ccccc2)C3(C)C)c2sccc2n1
Summary of the method: as §1

dasatinib = compound: Cc1nc(Nc2ncc(C(=O)Nc3c(C)cccc3Cl)s2)cc(N2CCN(CCO)CC2)n1 [dasatinib]
Summary of the method: as §1

[4] = compound: Cc1ncc(-c2ccnc(Nc3ccc(S(C)(=O)=O)cc3)n2)n1C(C)C
Summary of the method: as §1

[5] = compound: Cn1cc(-c2ccc3c(c2)CCN3C(=O)Cc2cccc(C(F)(F)F)c2)c2c(N)ncnc21
Summary of the method: as §1

quisinostat = compound: Cn1cc(CNCC2CCN(c3ncc(C(=O)NO)cn3)CC2)c2ccccc21 [quisinostat]
Summary of the method: as §1

tipifarnib = compound: Cn1cncc1[C@@](N)(c1ccc(Cl)cc1)c1ccc2c(c1)c(-c1cccc(Cl)c1)cc(=O)n2C [tipifarnib]
Summary of the method: as §1

[6] = compound: NC(=O)Nc1cc(-c2cccc(F)c2)sc1C(=O)N[C@H]1CCCNC1
Summary of the method: as §1

[7] = compound: NC(=O)c1cnc(N[C@@H]2CCCC[C@@H]2N)nc1Nc1cccc(-n2nccn2)c1
Summary of the method: as §1

[8] = compound: NC1(c2ccc(-c3nc4ccn5c(=O)[nH]nc5c4cc3-c3ccccc3)cc2)CCC1
Summary of the method: as §1

UniProt Q96NC0, sequence (Q96NC0 whole entry, looked up): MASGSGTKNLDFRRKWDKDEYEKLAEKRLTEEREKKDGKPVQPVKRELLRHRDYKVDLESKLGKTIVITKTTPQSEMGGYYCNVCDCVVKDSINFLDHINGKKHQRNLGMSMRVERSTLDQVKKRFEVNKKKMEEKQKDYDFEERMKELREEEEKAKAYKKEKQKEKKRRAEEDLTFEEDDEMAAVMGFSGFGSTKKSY
UniProt Q9BZI7, sequence (Q9BZI7 whole entry, looked up): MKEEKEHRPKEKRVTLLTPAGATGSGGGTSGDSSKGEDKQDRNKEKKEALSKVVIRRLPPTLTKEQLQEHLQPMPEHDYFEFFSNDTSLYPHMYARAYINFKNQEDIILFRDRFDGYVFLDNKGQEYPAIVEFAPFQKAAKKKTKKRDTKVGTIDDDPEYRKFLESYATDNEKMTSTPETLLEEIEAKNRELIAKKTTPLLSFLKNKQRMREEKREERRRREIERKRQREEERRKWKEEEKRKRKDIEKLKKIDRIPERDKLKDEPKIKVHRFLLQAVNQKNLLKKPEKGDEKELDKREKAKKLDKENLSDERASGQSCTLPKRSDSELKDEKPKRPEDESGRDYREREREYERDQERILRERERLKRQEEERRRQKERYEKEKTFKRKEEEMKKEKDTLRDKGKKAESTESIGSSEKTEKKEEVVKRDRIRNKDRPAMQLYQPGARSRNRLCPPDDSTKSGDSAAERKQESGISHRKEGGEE
UniProt Q86U90, sequence (Q86U90 whole entry, looked up): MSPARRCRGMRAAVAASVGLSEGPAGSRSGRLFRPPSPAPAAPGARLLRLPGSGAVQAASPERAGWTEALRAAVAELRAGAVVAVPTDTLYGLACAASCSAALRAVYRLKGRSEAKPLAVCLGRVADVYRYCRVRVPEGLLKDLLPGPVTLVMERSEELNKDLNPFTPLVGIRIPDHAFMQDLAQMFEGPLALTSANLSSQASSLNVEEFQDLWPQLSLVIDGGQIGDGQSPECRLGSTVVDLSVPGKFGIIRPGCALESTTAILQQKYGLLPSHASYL
UniProt Q9P253, sequence (Q9P253 whole entry, looked up): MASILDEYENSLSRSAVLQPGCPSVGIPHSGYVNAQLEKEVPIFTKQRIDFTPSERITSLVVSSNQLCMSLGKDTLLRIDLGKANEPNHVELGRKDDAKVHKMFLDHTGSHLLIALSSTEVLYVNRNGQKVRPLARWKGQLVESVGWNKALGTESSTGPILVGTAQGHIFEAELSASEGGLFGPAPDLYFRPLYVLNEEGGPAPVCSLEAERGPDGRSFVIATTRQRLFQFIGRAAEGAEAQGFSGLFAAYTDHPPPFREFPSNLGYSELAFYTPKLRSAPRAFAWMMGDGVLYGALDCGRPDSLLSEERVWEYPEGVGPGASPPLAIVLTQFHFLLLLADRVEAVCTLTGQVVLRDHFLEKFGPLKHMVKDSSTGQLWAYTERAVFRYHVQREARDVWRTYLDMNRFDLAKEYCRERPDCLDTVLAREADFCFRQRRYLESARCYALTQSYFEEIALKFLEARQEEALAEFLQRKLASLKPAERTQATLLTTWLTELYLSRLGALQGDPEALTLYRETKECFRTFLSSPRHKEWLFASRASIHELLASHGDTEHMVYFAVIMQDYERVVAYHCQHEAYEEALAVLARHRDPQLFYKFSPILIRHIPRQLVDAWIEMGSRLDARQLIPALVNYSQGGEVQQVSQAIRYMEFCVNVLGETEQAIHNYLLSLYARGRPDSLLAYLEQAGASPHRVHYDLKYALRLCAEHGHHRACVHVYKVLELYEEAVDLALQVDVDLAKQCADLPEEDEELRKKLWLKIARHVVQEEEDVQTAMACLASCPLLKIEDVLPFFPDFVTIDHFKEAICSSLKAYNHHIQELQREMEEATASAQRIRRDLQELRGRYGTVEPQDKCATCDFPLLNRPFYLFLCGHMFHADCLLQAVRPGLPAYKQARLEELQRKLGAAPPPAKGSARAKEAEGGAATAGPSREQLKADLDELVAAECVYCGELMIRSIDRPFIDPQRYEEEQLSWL
UniProt O75717, sequence (O75717 whole entry, looked up): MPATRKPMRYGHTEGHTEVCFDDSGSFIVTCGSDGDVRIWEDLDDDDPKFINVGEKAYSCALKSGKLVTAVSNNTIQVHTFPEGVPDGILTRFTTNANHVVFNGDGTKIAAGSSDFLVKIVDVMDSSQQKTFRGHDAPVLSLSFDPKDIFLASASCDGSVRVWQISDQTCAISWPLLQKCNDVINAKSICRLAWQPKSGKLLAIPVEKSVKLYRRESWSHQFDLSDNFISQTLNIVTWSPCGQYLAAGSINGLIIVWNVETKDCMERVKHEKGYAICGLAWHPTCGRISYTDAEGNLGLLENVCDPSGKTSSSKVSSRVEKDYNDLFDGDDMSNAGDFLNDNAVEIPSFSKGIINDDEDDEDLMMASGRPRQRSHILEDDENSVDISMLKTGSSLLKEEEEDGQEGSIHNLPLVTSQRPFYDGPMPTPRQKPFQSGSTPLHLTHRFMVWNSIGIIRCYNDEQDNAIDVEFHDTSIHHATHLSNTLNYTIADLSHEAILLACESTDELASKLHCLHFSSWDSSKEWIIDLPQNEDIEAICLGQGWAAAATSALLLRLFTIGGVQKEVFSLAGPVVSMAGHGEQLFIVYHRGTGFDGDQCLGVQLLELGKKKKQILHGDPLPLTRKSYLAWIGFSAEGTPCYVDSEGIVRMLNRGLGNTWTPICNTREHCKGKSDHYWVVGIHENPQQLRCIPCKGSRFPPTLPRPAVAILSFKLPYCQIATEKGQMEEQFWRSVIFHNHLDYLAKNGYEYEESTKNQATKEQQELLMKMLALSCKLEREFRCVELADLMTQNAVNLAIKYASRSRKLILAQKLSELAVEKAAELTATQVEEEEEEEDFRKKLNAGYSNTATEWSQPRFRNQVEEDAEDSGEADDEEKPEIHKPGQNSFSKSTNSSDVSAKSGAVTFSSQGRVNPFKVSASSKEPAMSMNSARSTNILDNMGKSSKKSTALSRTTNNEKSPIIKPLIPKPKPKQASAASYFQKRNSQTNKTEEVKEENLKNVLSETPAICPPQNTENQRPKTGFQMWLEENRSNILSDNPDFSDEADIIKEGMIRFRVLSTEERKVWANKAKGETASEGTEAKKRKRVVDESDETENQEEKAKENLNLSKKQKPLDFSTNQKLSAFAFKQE
UniProt Q86Y07, sequence (Q86Y07 whole entry, looked up): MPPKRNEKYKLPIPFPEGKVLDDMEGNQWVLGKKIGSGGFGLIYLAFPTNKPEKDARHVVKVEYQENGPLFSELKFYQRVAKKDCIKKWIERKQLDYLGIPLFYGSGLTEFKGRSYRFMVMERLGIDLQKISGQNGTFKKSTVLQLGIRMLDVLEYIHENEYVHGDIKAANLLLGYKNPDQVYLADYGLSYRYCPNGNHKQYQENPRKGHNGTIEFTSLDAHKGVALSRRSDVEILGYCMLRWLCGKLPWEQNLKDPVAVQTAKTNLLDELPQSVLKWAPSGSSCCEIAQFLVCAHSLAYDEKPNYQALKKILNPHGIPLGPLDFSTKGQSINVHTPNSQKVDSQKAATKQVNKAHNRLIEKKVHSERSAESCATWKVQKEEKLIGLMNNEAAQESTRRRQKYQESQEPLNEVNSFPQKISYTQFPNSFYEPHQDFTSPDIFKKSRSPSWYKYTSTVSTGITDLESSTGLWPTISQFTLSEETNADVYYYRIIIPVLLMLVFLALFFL
UniProt Q9Y2D9, sequence (Q9Y2D9 whole entry, looked up): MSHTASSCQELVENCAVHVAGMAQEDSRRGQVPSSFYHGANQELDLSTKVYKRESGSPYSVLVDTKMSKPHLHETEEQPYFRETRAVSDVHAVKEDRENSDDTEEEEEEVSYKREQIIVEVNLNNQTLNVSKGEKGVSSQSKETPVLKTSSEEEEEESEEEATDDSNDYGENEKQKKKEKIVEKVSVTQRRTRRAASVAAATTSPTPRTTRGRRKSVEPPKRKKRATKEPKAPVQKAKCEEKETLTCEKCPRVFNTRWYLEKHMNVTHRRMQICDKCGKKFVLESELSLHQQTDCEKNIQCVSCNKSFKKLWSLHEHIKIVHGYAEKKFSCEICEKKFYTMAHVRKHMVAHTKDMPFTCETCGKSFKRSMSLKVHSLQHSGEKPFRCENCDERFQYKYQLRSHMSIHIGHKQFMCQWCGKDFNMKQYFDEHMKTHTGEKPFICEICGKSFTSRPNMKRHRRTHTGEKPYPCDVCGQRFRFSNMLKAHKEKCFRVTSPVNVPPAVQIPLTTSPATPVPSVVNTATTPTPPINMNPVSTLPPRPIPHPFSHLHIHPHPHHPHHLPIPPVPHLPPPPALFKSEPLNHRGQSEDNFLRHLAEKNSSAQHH
UniProt Q16670, sequence (Q16670 whole entry, looked up): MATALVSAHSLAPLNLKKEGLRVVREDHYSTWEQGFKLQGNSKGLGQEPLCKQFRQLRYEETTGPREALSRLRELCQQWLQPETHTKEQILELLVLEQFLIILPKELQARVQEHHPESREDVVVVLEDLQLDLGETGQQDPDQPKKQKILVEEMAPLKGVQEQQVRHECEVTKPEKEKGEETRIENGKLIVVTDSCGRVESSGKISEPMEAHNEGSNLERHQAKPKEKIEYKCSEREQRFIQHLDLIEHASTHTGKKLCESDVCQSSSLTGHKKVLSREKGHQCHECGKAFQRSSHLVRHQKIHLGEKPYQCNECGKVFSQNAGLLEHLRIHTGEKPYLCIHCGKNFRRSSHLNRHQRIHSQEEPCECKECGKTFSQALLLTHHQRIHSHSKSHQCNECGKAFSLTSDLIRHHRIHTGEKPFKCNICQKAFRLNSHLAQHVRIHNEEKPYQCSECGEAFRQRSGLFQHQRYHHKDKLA
UniProt O00488, sequence (O00488 whole entry, looked up): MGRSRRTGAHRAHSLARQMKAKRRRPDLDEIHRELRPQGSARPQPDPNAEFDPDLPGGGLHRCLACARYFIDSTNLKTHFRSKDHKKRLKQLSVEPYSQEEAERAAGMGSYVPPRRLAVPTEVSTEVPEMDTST

Target	log2 fold change (lapatinib)	log2 fold change (pictilisib)	log2 fold change (crizotinib)	log2 fold change [1]	log2 fold change (duvelisib)	log2 fold change (gandotinib)	log2 fold change (tozasertib)	log2 fold change (doramapimod)	log2 fold change (bafetinib)	log2 fold change [2]	log2 fold change (nilotinib)	log2 fold change [3]	log2 fold change (dasatinib)	log2 fold change [4]	log2 fold change [5]	log2 fold change (quisinostat)	log2 fold change (tipifarnib)	log2 fold change [6]	log2 fold change [7]	log2 fold change [8]
UTP18 (UniProt Q9Y5J1)	0.032	0.125	-0.05	0.097	-0.065	-0.055	0.074	-0.025	-0.084	-0.038	0.059	-0.009	0.005	-0.179	-0.03	-0.034	-0.002	0.058	-0.016	0.074
ZMAT2 (UniProt Q96NC0)	0.006	0.003	-0.005	0.02	-0.034	-0.035	-0.028	0.042	0.053	-0.043	-0.014	0.037	0.022	0.027	0.033	-0.066	-0.013	-0.044	0.002	-0.03
USE1 (UniProt Q9NZ43)	-0.035	0.088	-0.057	0.039	-0.056	-0.103	0.011	0.112	-0.019	0.027	-0.019	0.038	0.068	0.057	0.02	0.08	-0.021	0.029	-0.027	0.025
WDR41 (UniProt Q9HAD4)	0.013	0.099	0.022	-0.037	-0.026	0.149	-0.069	0.241 (active)	-0.065	0.126	-0.012	-0.023	0.028	-0.011	0.005	-0.036	-0.077	-0.009	-0.032	-0.017
WDR3 (UniProt Q9UNX4)	-0.012	-0.113	-0.003	-0.054	0.008	-0.022	0.003	0.01	-0.083	0.14	0.055	0.001	-0.069	-0.016	0.027	0.044	-0.003	0.021	0.023	0.009
WDHD1 (UniProt O75717)	-0.017	-0.025	-0.035	0.077	0.007	-0.082	-0.043	0.011	0.023	-0.037	-0.008	0.026	-0.023	0.012	0.01	-0.029	-0.01	0.008	0.013	0.01
ZMYM2 (UniProt Q9UBW7)	0.028	-0.147	-0.079	0.098	0.028	-0.329	0.046	0.041	-0.024	-0.084	-0.04	0.001	-0.023	-0.007	0.035	-0.082	0.08	0.056	0.099	-0.033
UPF3B (UniProt Q9BZI7)	0.005	0.021	0.007	-0.171	0.016	0.037	0.031	0.003	-0.012	0.067	-0.016	0.012	0.004	0.014	0.005	-0.013	0.014	0.022	-0.025	-0.003
WDCP (UniProt Q9H6R7)	-0.048	0.017	-0.079	0.022	0.038	-0.058	-0.03	-0.02	-0.027	0.002	-0.01	0.001	-0.035	0.006	-0.018	-0.107	0.009	0.014	-0.069	0.007
VPS18 (UniProt Q9P253)	0.009	-0.017	-0.049	-0.056	-0.04	-0.032	-0.003	-0.004	-0.06	0.047	-0.013	-0.029	-0.016	0.003	-0.005	-0.018	-0.05	0.029	0.01	-0.019
VRK2 (UniProt Q86Y07)	0.03	0.002	-0.069	0.353 (active)	-0.016	-0.04	-0.026	-0.063	-0.03	0.03	0.048	0.219	0.185	0.017	0.17	-0.044	-0.018	0.026	-0.003	-0.006
VPS28 (UniProt Q9UK41)	0.038	-0.005	0.051	-0.132	-0.032	0.018	-0.03	-0.005	0.034	0.034	-0.031	0.034	0.021	0.004	0.086	0.081	0.029	-0.038	0.012	-0.027
YRDC (UniProt Q86U90)	-0.028	-0.038	-0.047	-0.039	0.018	0.055	0.027	0.035	0.022	0.01	0	0.021	0.022	0.018	-0.019	-0.019	0.008	-0.004	0.01	-0.003
VCPIP1 (UniProt Q96JH7)	-0.061	-0.053	-0.052	-0.059	-0.002	-0.038	-0.028	0.025	-0.043	0.1	-0.006	0.044	-0.045	-0.025	0.016	-0.046	0.011	0.031	0.029	-0.059
ZNF652 (UniProt Q9Y2D9)	–	–	-0.007	–	–	–	–	0	–	–	–	–	–	–	–	0	–	-0.036	–	–
ZNF593 (UniProt O00488)	-0.114	0.078	0.113	-0.087	0.089	0.016	0.047	0.033	0.059	0.045	–	–	0.125	–	-0.042	0.02	–	0.063	0.295	0.03
ZSCAN26 (UniProt Q16670)	–	–	-0.025	–	–	–	–	0.102	–	–	–	–	–	–	–	0.169	–	-0.093	–	–
ZSCAN21 (UniProt Q9Y5A6)	–	–	–	-0.131	–	-0.108	-0.001	–	–	0.068	–	–	–	–	–	–	–	–	–	–
